From PubChem
Sfp PPTase inh = Sfp phosphopantetheinyl transferase inhibition | Potency, µM, for the others: largest response in the series, negative = inhibition, hits mostly inhibitors | Q9F4F7 | AID 1490 | Biochemical Sfp PPTase activity, qHTS | actives 3.5% (n = 310,000);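 note: the enzyme is Sfp with the accession as filed and its product quenches rhodamine fluorescence; 0% = enzyme reaction without inhibitor and -100% = no enzyme wells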
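Fluorescence-quenching assay with 15 nM Sfp, 5 uM rhodamine-CoA and 12.5 uM BHQ-2-labelled ybbR peptide in pH 7.6 Hepes/MgCl2 buffer. Enzyme was pre-incubated with compound for 15 min at room temperature. Rate was taken from the 30-min fluorescence change (525/598 nm).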
L3MBTL1 block = blocks human L3MBTL1. Potency, µM (doses to about 57.1 µM), inactives show top-dose activity, negative = inhibition, most hits filed as inhibitors. actives 0.66% (n = 230,000). AlphaScreen L3MBTL1–H3K9me1 peptide binding; note: % is set by controls: 0 for no effect and ±100 for the full control effect; nearly all actives have a fitted effect of over 60% in size
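L3MBTL1 50 nM + b-AHA-H3(1-15)K9me1 75 nM, 30 min RT; compound added, 30 min RT; streptavidin donor/Ni-chelate acceptor beads 10 ug/mL each final, 30 min RT dark; AlphaScreen read.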
BAZ2B block = inhibitors of human BAZ2B bromodomain | Q9UIF8 | AlphaScreen BAZ2B-H3K14Ac peptide displacement | Potency, µM (top dose mostly 114 µM), for the others: at the top dose activity change, negative = inhibition, hits mostly inhibitors | actives 4.4% (n = 360,000); note: % is set by controls: 0 for no effect and ±100 for the full control effect; nearly all actives have a fitted effect of over 60% in size
Target sequence (Q9UIF8 whole entry, looked up): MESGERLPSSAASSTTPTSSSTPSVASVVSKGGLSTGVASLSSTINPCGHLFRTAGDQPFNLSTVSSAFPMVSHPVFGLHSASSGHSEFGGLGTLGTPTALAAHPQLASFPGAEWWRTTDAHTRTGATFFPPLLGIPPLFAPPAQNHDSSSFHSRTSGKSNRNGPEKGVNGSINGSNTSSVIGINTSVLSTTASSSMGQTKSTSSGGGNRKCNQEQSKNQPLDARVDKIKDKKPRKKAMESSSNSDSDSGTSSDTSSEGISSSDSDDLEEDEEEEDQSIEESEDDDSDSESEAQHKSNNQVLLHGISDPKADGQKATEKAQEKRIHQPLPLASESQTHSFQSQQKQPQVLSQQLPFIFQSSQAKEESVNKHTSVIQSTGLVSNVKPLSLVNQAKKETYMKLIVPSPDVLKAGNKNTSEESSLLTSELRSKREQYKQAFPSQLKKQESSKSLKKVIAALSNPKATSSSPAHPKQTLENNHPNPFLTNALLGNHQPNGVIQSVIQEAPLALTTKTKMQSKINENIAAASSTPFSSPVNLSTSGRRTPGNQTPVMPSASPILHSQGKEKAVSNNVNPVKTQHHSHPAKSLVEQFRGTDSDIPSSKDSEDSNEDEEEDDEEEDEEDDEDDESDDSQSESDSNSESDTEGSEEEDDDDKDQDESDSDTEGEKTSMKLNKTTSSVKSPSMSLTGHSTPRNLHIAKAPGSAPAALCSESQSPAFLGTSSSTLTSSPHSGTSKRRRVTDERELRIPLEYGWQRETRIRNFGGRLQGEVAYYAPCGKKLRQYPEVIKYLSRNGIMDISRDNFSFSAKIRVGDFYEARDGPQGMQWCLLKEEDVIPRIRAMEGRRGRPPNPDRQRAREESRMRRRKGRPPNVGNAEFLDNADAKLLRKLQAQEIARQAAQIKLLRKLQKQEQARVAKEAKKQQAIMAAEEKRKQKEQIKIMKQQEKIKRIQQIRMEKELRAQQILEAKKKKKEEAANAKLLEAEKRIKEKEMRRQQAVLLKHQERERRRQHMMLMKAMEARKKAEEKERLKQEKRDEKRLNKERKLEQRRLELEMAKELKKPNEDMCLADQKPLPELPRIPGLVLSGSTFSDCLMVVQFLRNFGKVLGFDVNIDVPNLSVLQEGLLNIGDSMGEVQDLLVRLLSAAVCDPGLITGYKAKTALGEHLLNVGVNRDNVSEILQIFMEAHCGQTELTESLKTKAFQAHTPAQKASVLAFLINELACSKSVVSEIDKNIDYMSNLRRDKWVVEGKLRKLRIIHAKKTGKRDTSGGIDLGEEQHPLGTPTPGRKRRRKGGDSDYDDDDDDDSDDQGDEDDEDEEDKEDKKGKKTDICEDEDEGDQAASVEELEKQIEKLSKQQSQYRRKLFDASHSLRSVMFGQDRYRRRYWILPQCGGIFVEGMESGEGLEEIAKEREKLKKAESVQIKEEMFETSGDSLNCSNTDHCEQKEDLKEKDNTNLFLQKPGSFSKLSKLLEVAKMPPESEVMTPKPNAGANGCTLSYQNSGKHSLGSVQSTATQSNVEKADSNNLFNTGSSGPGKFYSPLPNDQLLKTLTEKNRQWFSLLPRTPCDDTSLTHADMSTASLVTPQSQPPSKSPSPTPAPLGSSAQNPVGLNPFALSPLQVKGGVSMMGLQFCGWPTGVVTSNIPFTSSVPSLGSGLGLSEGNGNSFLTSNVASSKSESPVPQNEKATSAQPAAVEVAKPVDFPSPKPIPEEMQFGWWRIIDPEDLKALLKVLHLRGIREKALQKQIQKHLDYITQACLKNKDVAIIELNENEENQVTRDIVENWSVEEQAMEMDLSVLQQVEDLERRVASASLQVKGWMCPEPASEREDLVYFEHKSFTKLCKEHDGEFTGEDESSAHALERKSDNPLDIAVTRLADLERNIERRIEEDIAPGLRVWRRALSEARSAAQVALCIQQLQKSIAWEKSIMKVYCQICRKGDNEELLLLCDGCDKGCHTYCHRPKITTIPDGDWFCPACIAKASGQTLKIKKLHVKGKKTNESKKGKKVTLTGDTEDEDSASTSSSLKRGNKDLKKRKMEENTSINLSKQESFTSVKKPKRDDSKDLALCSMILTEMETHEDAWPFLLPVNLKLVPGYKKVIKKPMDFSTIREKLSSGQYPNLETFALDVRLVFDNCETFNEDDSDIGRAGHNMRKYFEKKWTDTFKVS
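In this displacement format the biotinylated H3(5-23) peptide acetylated at Lys14 serves as ligand at 50 nM, with BAZ2B at 50 nM in PBS pH 7.4 containing 0.01% Tween-20. Donor and acceptor beads are 10 ug/mL final.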
JMJD2A Tudor = JMJD2A Tudor domain (human) inhibition; actives 4.4% (n = 390,000); Potency, µM (titrated, usually from 114 µM), for the others: top-dose activity change, negative = inhibition, actives largely listed as inhibitors; AlphaScreen JMJD2A-Tudor / H3K4me3 peptide binding; note: % is set by controls: 0 for no effect and ±100 for the full control effect; nearly all actives have a fitted effect of over 50% in size
HP1b binding inh = inhibitors of HP1-beta chromodomain binding to methylated histone tails | P83916 | AlphaScreen HP1-beta / biotin-H3K9me3 peptide binding | Potency, µM (top dose mostly 114 µM), inactives show top-dose activity change, negative = inhibition, usual class: inhibitors | actives 0.56% (n = 390,000) | AID 540317; note: nearly all actives have a fitted effect of over 70% in size
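Compound inhibition of the preformed complex between 50 nM HP1-beta and 50 nM biotinylated H3K9me3 peptide was read by AlphaScreen. Buffer was PBS pH 7.4 with 0.01% Tween-20. Incubations ran 30 min at room temperature, with 10 ug/mL donor/acceptor beads.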
G9a inh = blocks human histone lysine methyltransferase G9a; Q96KQ7; G9a H3K9 monomethylation, AlphaScreen, 2 h; Potency, µM (series often up to 102 µM), for inactives: top-dose activity, negative = inhibition, hits mostly inhibitors; actives 8.8% (n = 350,000); note: % is set by controls: 0 for no effect and ±100 for the full control effect; nearly all actives have a fitted effect of over 75% in size
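G9a (20 nM) preincubated 15 min RT with compounds, then 500 nM biotinylated H3K9 peptide and 20 uM SAM added; 2 h RT reaction. Monomethyl-H3K9 product detected by AlphaScreen with anti-H3K9me1 antibody, streptavidin donor and anti-rabbit IgG acceptor beads.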
The depositor's hits bear a star; ? = inconclusive; / = not tested or not shown; ! = a repeat was not active; [ ] = another dose, or the depositor's remark. Only some compounds are listed: those with a hit (about 12% of all), similar ones and a draw of the others. Calls come from the whole dose curve; as a rule, active = well fitted curve in the direction sought with a large enough effect; inconclusive = small, poorly fitted or top-dose-only effect, or another doubt; inactive = no such curve, though single readings can be large; an effect the other way counts as inactive or inconclusive. Potency is the fitted concentration of half-maximal effect.

SMILES	Sfp PPTase inh	L3MBTL1 block	BAZ2B block	JMJD2A Tudor	HP1b binding inh	G9a inh
CCOC(=O)c1cc(CC)sc1NC(=O)c1ccc(N2CCOCC2)c([N+](=O)[O-])c1	-3%	-11%	-39%	-21%	10%	-40%
Cc1c(S(=O)(=O)c2ccccn2)c(N)n(Cc2ccccc2)c1C	3%	-20%	-35%	?	5%	14µM*
CC1=NN(C(N)=S)C(=O)C1N=Nc1cccc(C(=O)O)c1 (stereo unspecified)	45µM*	2%	-22%	4µM*	12%	0.71µM*
COc1cccc(/C=C2\SC(=O)N(CCC(=O)N3CCC(C(=O)O)CC3)C2=O)c1	2%	/	?	-12%	40%	71µM*
CCOC(=O)c1c(C)[nH]c(=S)c(C#N)c1-c1ccc(OC)cc1	?	/	-6%	-25%	26%	?
COC(=O)N1CCC[C@@]2(CCN(Cc3cc(C(F)(F)F)cc(C(F)(F)F)c3)C2)C1	16%	/	/	/	/	4%[12.7 µM]
O=C1NC(=O)C(Cc2ccc(OCCN3COc4ccccc4C3=O)cc2)S1 (stereo unspecified)	4%	/	/	/	/	/
COC(=O)C(NNc1ccccc1C)(NC(=O)c1ccc(F)cc1)C(F)(F)F (stereo unspecified)	10%	-9%	-6%	?	?	3.2µM*
COc1cc(C(=O)NC(c2ccc(Cl)cc2)c2cc(Cl)c3cccnc3c2O)cc(OC)c1OC (stereo unspecified)	/	/	3%	-17%	65%	22%[59 µM]
CCc1sc(C(=O)NCc2ccco2)cc1Br	-5%	-7%	?	-21%	26%	56µM*
COc1ccc(CCNC(=O)CN2C(=O)COc3ccccc32)cc1OC	/	/	25%	-10%	53%	9%[59 µM]
COCC(C)n1c(C)cc(C(=O)CSc2nnc(N)s2)c1C (stereo unspecified)	8%	/	-35%	-25%	16%	6.3µM*
O=[N+]([O-])c1ccc(N2CCCCC2)cc1NCCOc1ccccc1	-4%	-8%	?	-10%	?	?
CS(=O)(=O)N1CCN(c2ccc([N+](=O)[O-])c(NCCN3CCOCC3)c2)CC1	18%	0%	8%	-14%	2%	3%[59 µM]
CC(OC(=O)c1ccc(Cl)c(S(N)(=O)=O)c1)C(=O)NCc1ccc2c(c1)OCO2 (stereo unspecified)	/	-1%	-1%	-12%	3%	?
Cc1ccc2nc(-c3ccccn3)c(Nc3ccccc3C)n2c1	1%	/	20µM*	45µM*!	-21%	?
CCOc1ccc(NC(=O)c2sc3nc4n(c(=O)c3c2C)CCCC4)cc1	/	/	32µM*	?	57%	16µM*
COc1ccc(-c2cc(C(=O)NCc3ccco3)c3ccccc3n2)c(OC)c1	0%	/	?	-20%	35%	/
CN(C)c1ccc(-c2cncnc2Nc2ccccc2)cc1	1%	/	/	/	/	1%[0.501 µM]
CN(Cc1ccccc1)S(=O)(=O)c1ccc(NC(=S)NC(=O)C2CCCCC2)cc1	14%	-5%	-27%	-10%	29%	-5%[59 µM]
Cc1ccccc1CNC(=O)Cn1c(=O)c2cccn2c2cccnc21	/	/	-10%	-31%	-1%	-11%[59 µM]
Cc1ccc(NC(=O)CN2C(=O)NC3(CCCCCCC3)C2=O)cc1C	/	-1%	-3%	2%	13%	1.3µM*
Brc1ccc([C@H]2CN3CCSC3=N2)cc1	/	/	/	6.3µM*	?	?
O=C(Nc1ccc2c(c1)nc1n2CCN(Cc2ccccc2)C1)c1cccs1	-10%	/	?	-12%	62%	?
COc1ccc(-c2noc(N(c3cccc(Cl)c3)c3nc(-c4ccc(OC)c(OC)c4)no3)n2)cc1OC	/	/	-11%	-1%	55%	55%[59 µM]
SMILES	Sfp PPTase inh	L3MBTL1 block	BAZ2B block	JMJD2A Tudor	HP1b binding inh	G9a inh
NCCCC[C@@H]1NC(=O)c2cc([N+](=O)[O-])cc(I)c2SC[C@@H](C(N)=O)NC(=O)[C@H](Cc2ccc(O)cc2)NC1=O	-22%	-3%	?	?	-4%	35µM*
CCOc1ccc(OCC(=O)Nc2nccs2)cc1	7%	-8%	?	-16%	35%	35µM*
CC(=O)c1cccc(NC(=O)C2C3C=CC(C3)C2C(=O)O)c1 (stereo unspecified)	-26%	13%	-9%	-6%	50%	/
C=CCNC(=S)N/N=C(\C)c1cccc(NC(C)=O)c1	50µM*	-11%	-36%	-7%	60%	51%
CCn1c(N)c(C(=O)NCc2cccnc2)sc1=S	-13%	-1%	-33%	-8%	-8%	-5%[59 µM]
CCOC(=O)c1c(NC(=O)c2cc(=O)c3c(C)cc(C)cc3o2)sc(C)c1C	/	/	-1%	0%	50%	-4%[59 µM]
C=CCNS(=O)(=O)c1cc(S(=O)(=O)NCC=C)c(OC)cc1OC	16%	25%	0%	-10%[11.4 µM]	-4%	-23%
CCOC(=O)C1CCN(S(=O)(=O)c2c(Cl)ccc3nonc23)CC1	-17%	/	-17%	/	/	50µM*
O=C1CCN(c2ncccc2[N+](=O)[O-])CC1	17%	-2%	-17%	-15%	2%	10%
COc1cccc(C2NC(=O)CCC2[N+](=O)[O-])c1 (stereo unspecified)	20%	/	5%	-9%	33%	-1%
O=C(c1ccccc1)N1CCN(CC(O)Cn2ccc3ccccc32)CC1 (stereo unspecified)	-25%	/	56µM*	?	?	11µM*
Cc1ccccc1NC(=O)CCC(=O)N/N=C/c1ccncc1	?	-7%	?	-18%[11.4 µM]	62%	7.1µM*
COc1ccc(C(=O)N2C(=S)NC(=O)/C2=C\c2ccc(C)cc2)cc1	50µM*	-22%	50µM*	50µM*	-23%	-1%[59 µM]
O=C(/C=C/c1ccc(N2CCCCC2)c([N+](=O)[O-])c1)c1ccc(S(=O)(=O)N2CCCC2)cc1	4%	-8%	?	-22%	?	4.5µM*
O=C(NCc1ccc(Cl)cc1)c1ccc(NC(=O)N2CC3CCCN3c3ccccc32)cc1 (stereo unspecified)	/	/	-38%	-23%	3%	10µM*
Cc1ccc(-c2nnc(N3CCOCC3)c3ccccc23)cc1S(N)(=O)=O	/	/	/	-12%	0%	/
Clc1ccc(-c2nn3c(-c4ccncc4)nnc3s2)c(Cl)c1	7%	9%	/	/	/	-12%[59 µM]
FC(F)(F)c1cc(CN2CCC3(CCNCC3)CC2)cc(C(F)(F)F)c1	16%	/	/	/	/	2%[12.7 µM]
